Compound activity deposited in PubChem by several laboratories.
FAS TE block: blocks the thioesterase domain of human fatty acid synthase; recombinant FAS-TE, OMFH fluorogenic substrate, fluorescence endpoint; inhibition, % at 15 µM; 0.67% of 360,000 active; AID 602261;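 active = compounds whose normalised, plate-corrected inhibition of enzyme fluorescence in the single-dose primary screen is 50% or more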;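 also: 0% = DMSO with enzyme and 100% = substrate without enzyme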
Target sequence (P49327 whole entry, looked up, the tested form may be a part): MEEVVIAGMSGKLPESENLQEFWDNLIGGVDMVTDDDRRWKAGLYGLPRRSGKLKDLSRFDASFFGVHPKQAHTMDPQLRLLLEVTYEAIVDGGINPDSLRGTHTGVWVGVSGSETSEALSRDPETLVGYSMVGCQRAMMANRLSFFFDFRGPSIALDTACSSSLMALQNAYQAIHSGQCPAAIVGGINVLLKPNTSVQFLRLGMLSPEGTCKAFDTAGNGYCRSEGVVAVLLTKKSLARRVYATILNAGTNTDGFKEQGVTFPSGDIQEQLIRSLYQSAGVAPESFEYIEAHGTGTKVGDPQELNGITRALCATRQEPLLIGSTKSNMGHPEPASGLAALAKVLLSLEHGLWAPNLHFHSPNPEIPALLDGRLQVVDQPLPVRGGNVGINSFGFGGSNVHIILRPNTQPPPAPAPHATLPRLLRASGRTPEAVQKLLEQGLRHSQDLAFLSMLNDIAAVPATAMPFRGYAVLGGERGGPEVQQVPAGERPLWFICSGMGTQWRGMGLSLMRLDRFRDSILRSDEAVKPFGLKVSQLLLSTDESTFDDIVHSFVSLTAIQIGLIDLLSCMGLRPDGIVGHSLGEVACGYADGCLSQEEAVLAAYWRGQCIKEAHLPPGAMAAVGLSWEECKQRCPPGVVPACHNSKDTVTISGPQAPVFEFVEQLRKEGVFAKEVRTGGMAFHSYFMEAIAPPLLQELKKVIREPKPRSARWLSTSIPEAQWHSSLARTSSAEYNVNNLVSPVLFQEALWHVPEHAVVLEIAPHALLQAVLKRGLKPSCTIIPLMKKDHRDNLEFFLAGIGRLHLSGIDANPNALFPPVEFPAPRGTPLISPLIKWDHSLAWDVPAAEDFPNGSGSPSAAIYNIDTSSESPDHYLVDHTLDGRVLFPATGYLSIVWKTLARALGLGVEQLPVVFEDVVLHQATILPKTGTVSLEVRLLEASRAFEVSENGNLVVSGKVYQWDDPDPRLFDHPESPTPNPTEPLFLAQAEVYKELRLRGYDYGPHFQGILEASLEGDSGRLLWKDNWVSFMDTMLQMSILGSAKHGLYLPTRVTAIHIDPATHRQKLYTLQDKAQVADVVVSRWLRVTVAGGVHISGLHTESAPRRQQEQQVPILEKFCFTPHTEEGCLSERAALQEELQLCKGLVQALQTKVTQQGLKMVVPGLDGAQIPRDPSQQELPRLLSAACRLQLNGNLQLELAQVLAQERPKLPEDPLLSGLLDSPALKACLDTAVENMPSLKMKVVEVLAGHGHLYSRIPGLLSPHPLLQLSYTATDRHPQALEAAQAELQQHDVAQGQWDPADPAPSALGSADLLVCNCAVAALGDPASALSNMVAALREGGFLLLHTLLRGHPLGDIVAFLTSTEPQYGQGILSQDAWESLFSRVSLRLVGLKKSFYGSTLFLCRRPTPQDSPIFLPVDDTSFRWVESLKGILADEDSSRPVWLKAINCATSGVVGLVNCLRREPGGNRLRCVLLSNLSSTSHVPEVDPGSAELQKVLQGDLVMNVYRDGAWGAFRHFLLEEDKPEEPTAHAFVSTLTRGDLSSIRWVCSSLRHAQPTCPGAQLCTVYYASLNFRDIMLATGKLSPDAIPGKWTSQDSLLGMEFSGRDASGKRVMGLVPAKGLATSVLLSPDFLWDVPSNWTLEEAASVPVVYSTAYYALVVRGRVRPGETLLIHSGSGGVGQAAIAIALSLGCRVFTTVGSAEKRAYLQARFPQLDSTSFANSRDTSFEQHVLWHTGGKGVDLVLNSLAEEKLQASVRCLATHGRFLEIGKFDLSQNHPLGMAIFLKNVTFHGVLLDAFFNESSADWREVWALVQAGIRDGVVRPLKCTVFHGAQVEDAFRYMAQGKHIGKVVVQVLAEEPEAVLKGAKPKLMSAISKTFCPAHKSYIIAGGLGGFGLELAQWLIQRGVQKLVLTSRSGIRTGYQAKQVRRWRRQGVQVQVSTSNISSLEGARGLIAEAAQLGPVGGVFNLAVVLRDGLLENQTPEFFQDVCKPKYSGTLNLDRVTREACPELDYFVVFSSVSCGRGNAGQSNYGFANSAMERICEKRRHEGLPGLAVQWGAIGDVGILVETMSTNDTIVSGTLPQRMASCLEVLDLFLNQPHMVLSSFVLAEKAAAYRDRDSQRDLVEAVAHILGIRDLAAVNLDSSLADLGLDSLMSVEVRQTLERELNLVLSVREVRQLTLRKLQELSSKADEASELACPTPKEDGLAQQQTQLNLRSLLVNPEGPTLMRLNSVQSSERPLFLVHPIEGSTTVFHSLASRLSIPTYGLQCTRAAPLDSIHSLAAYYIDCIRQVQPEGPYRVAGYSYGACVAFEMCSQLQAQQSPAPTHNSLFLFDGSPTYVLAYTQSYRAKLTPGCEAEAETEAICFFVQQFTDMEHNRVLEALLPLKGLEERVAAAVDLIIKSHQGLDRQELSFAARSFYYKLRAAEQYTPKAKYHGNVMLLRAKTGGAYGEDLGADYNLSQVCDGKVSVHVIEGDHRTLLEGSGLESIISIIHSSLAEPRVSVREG
NadD inh: NadD (S. aureus) enzyme inhibition | purified NadD enzyme, colorimetric absorbance read-out | inhibition, % at 20 µM | 0.78% of 360,000 active; in the data active = inhibition above about 26%
NR3A LBD binder: NR3A (human) ligand-binding domain modulation | NR3A LBD differential scanning fluorimetry, Tm shift; 0% = protein alone, 100% = glycine-bound protein | Tm shift relative to glycine control, % at 25 µM | 2.5% of 340,000 active;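 active = melting temperature shift of at least 10% of the positive control shift, at one fixed dose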
rCAG binder: molecules binding r(CAG) RNA repeats. r(CAG) RNA repeat, TO-PRO-1 dye displacement fluorescence. inhibition, % at 3 µM. 1.3% of 370,000 active. AID 651821;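 active = inhibition above the plate cutoff, the mean of all test compounds on that plate plus 3 SD, cut at about 35% in these data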;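 also: 0% = DMSO alone and 100% = 100 µM mitoxantrone as full dye displacement; higher means more dye released from RNA so lower well fluorescence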
* hit, by the source's call; / = no result given. Most compounds without a hit are left out; they make up all but 4.3% or so of the library.

SMILES | FAS TE block | NadD inh | NR3A LBD binder | rCAG binder
Cc1ccc2nc(N3C(=O)C(O)=C(C(=O)c4ccc(C)o4)C3c3ccco3)sc2c1 (centres undefined) | 11.6 | 25.9 | -2.3 | 30.9
O=C(CCC(=O)c1ccc(F)cc1)Nc1cccc(S(=O)(=O)Nc2cccc(Cl)c2)c1 | 21.9 | -10.4 | 28.4* | 23.1
Clc1ccc(CN2CCN(N=Cc3cccc(OCc4ccccc4)c3)CC2)cc1 | / | / | / | 0.4
CCCc1c(C)c2ccc(OCC(C)=O)cc2oc1=O | -12.4 | 2.5 | 11.7* | -2.3
CCOc1ccc(/C=C(/NC(=O)c2ccc(Cl)cc2)C(=O)O)cc1OCC | -2.4 | -0.3 | -3.9 | 2.1
CCCn1c(CCNc2nc(-c3ccc(Cl)c([N+](=O)[O-])c3)cs2)nc2cc(Cl)c(Cl)cc21 | 21.1 | 14.1 | 13.4* | 11.8
CCC(C)CNC(=O)c1cn(C(C)c2ccccc2)nn1 (centres undefined) | / | / | / | -0.3
FC(F)(F)c1cccc(NC(=S)Nc2ccc(Cl)cc2Cl)c1 | 32.2 | -2.7 | 6.9 | 2.7
Cc1cc(C)cc(OCC(=O)Nc2cccc(C(=O)O)c2)c1 | -2.4 | -6.0 | 0.1 | 5.3
COC(=O)[C@]12C[C@H](CC(=O)N3CCSCC3)C(=O)N(Cc3ccccc3)C1=C[C@H](C1CCCC1)O[C@@H]2C | / | / | / | 2.6
COc1cc2c(-c3ccc(O)cc3)nc3c(c(C)nn3-c3ccccc3)c2cc1OC | 13.2 | 5.2 | 28.0* | 10.7
Cc1ccc(C)c(NC(=S)NC(NC(=O)/C=C/c2ccccc2)C(Cl)(Cl)Cl)c1 (centres undefined) | 0.1 | 15.8 | 13.8* | 15.3
CCOC(=O)N1CCN(C(=O)c2ccc3c(c2)sc2nc(-c4ccc(OC)cc4)cn23)CC1 | 1.1 | 1.5 | -11.2 | 5.8
Cc1nc2c(C(=O)NCCC3=CCCCC3)c[nH]n2c(=O)c1Cl | 5.3 | 19.9 | -10.7 | 71.4*
C/C(=N\NS(=O)(=O)c1ccccc1)c1cccc(NC(=O)c2cccc(Cl)c2)c1 | 16.5 | 0.6 | 15.0* | 14.7
COc1ccc(/C=C2\SC(=O)N(CCCC(=O)Nc3ccc(C(=O)O)cc3)C2=O)cc1 | -6.5 | 0.5 | / | 3.8
COc1ccc(NC(=O)Nc2sc(NS(=O)(=O)c3ccccc3)nc2C)cc1 | 0.5 | 13.2 | 1.1 | 23.6
Cc1oc(C(=O)Nc2ccc(O)cc2)cc1COc1ccccc1 | 4.7 | -5.6 | 16.0* | 6.0
NS(=O)(=O)c1ccc(N2N=C(c3ccc(Br)cc3)CC2c2ccc(F)cc2)cc1 (centres undefined) | 16.7 | 20.2 | 39.2* | 21.4
Oc1ccccc1-c1nc(NCc2cccnc2)c2ccccc2n1 | 9.7 | -0.7 | 2.4 | 10.1
Nc1nonc1-n1nnc(C(=O)N/N=C/c2cccc(Cl)c2)c1CSc1ccc(Cl)cc1 | 9.6 | 11.5 | 33.2* | 2.4
Cc1ccc(C(=O)O/N=C(\N)c2cccc([N+](=O)[O-])c2)cc1 | 23.8 | -8.3 | 12.9* | -1.5
COC(=O)[C@@]12CCCCC3=C1N(CCC3)C(=O)[C@H]2CC(=O)N1CCCCC1 | / | / | / | -2.3
CCCNC(=O)COC(=O)c1cc(SC)ccc1Cl | -9.8 | 1.6 | 0.1 | -3.6
Cc1cc(Br)cn2c(Cc3ccccc3C(F)(F)F)c(-c3ccccc3)nc12 | 25.5 | 17.3 | / | 6.1
SMILES | FAS TE block | NadD inh | NR3A LBD binder | rCAG binder
O=C(CCN1C(=O)S/C(=C\c2ccc(Cl)cc2)C1=O)Nc1ccc(C(=O)O)cc1 | 0.1 | 1.1 | 3.7 | -1.4
COc1ccc(C(=O)/C=C\c2ccc(NC(=O)c3cccs3)cc2)cc1 | 8.3 | -5.3 | 23.0* | 8.4
COc1ccc(NC(=O)c2cccs2)cc1OC | -5.8 | -3.6 | -1.6 | -1.3
N#C/C(=C\c1ccc(Sc2ccc(Cl)cc2)o1)c1nc2ccccc2[nH]1 | 10.4 | 23.7 | 14.7* | 9.9
COC(=O)C/C=C/[C@H](C)[C@@H](NC(=O)C(F)(F)F)c1ccccc1Br | / | / | / | 1.7
CCNC(=S)Nc1cccc(S(=O)(=O)Nc2ccccc2OC)c1 | -3.1 | -1.2 | -2.4 | 0.2
COc1cc(C(=O)Nc2cccc(-c3nnc(-c4ccco4)o3)c2)ccc1OC(C)=O | 6.8 | -5.5 | -4.9 | 0.5
C#CCN1C(=O)[C@]2(OCCC=C[C@H]2C)c2ccccc21 | / | / | / | 1.6
COc1ccc(OC)c(NC(=O)c2cc(-c3cc(C)c(C)cc3O)n[nH]2)c1 | 3.3 | 4.9 | 40.5* | 14.4
O=C(NCC1OCCc2ccccc21)c1ccc(NC(=O)c2ccc(Cl)cc2Cl)cc1 (centres undefined) | -8.9 | 2.9 | 17.6* | 1.0
COc1ccc(NC(=O)CSc2nc(N3CCCCC3)nc(N3CCCCC3)n2)cc1 | -1.1 | 6.0 | 12.7* | 1.1
COC(=O)c1ccc(Nc2cc(C)nc3ccc(C)cc23)cc1 | 4.9 | -4.9 | -2.2 | 3.1
Oc1ccc(Br)cc1-c1cc(-c2ccc(Cl)cc2)n[nH]1 | 19.9 | -0.5 | 42.5* | 17.6
Oc1ccccc1-c1nc(NCc2ccccc2)c2ccccc2n1 | 25.7 | 4.3 | 16.3* | 9.3
O=C(N/C(=C\c1ccc(Cl)cc1)C(=O)N1CCOCC1)c1ccc([N+](=O)[O-])cc1 | 89.3* | 1.3 | -0.9 | -3.1
CCOc1ccccc1N1CCN(C(=O)c2ccc(S(=O)(=O)Nc3ccccc3)cc2)CC1 | 17.2 | 2.2 | -15.9 | 1.0
O=C(NC1CCc2ccccc21)c1cc(-c2ccc(Cl)cc2)nc2ccccc12 (centres undefined) | / | / | / | 3.8
CCOC(=O)c1cccc(N2C(=O)Nc3ccccc3N2O)c1 | -10.0 | 0.2 | 18.0* | -1.8
COc1cc(NC(=O)c2cc(C3CC3)on2)c(OC)cc1Cl | 10.2 | -5.2 | 14.1* | 2.0
O=C(Nc1ccccc1)Nc1ccc2nnsc2c1 | 14.3 | -2.0 | 42.2* | 4.9
COc1cc(OC)c2c(=O)c3c(C(=O)O)c(O)ccc3oc2c1 | / | / | / | 4.9
CCOc1ccc(C(CC(=O)O)NC(=O)c2sc3ccccc3c2Cl)cc1 (centres undefined) | 2.6 | -8.1 | 2.5 | 29.1
CCOC(=O)C1CCN(S(=O)(=O)c2ccc3c(c2)CC(C)N3C(=O)C2CCC2)CC1 (centres undefined) | 16.1 | -4.1 | 24.1* | -1.7
Cc1cc(SCC(=O)Nc2ccccc2)n2ncc(-c3ccccc3)c2n1 | 7.2 | 1.4 | 31.7* | 18.7
Cc1cc(/C=C2/SC(=S)N(c3cccc(C(F)(F)F)c3)C2=O)c(C)n1-c1cccnc1 | 2.5 | 44.2* | -11.3 | /
SMILES | FAS TE block | NadD inh | NR3A LBD binder | rCAG binder
CN(Cc1ccccc1)C(=O)OCc1cn(Cc2ccc(C(F)(F)F)cc2)nn1 | / | / | / | -0.9
CC1CCCC(C)N1C(=O)Cn1cc(/C=C2/C(=O)Nc3ccccc32)c2ccccc21 (centres undefined) | 13.9 | 34.0* | -29.8 | /
CCOC(=O)/C(C#N)=C1/C=C(C)NC(c2ccccc2O)=N1 | 0.6 | 1.1 | 14.0* | 31.4
CC(C)Cn1c(N)c(C(=O)COC(=O)c2cc(C(F)(F)F)nc3ccccc23)c(=O)n(C)c1=O | / | / | 2.9 | 8.7
O=C(Nc1cccc(Cl)c1)c1cc(S(=O)(=O)NCCc2ccc(Cl)cc2)ccc1F | 33.7 | -3.4 | 31.8* | 19.3
N#CCCN(Cc1cccnc1)S(=O)(=O)c1ccc2ccccc2c1 | 2.3 | -3.4 | 2.8 | -3.0
CC1=NNC(=O)C1CC(=O)N/N=C/c1ccc(C)o1 (centres undefined) | -2.1 | 4.4 | 18.3* | -1.0
O=C(NCc1c(F)cccc1F)C1C2C=CC3(CN(Cc4ccccc4)C(=O)C13)O2 (centres undefined) | / | / | / | 1.0
C=CCC[C@H](Cc1ccc(F)cc1)C(=O)OC[C@@H](Cc1c[nH]c2ccccc12)NC(=O)[C@H](CC=C)CC(=O)NCCO | 11.1 | -7.9 | -5.8 | -6.5
O=C(CNc1cccc2ccccc12)N/N=C/c1cccc(Oc2ccccc2)c1 | 16.6 | 27.6 | 17.0* | 15.1
